# Experimental data published in PubChem BioAssay (NCI).
# Compounds without any hit were thinned out: in the full panel of roughly 83,000, 20% have a hit.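 48-hour exposure, single concentration, 96-well plates; percent growth endpoint where 0 means no net growth. Active: below 10.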 Values without a mark were called inactive. Calls of active or inactive are those of the source.
# How the values were obtained:
# Test in all cases: NCI-60 one-dose screen, 48 h (100 = growth as untreated, 0 = no growth, -100 = all killed)
# Conditions in all cases: 10 µM unless noted
# [1] = system: SK-MEL-2 melanoma
# [2] = system: EKVX NSCLC
# [3] = system: SN12C renal
# [4] = system: UO-31 renal
# [5] = system: TK-10 renal
# [6] = system: ACHN renal
# [7] = system: CAKI-1 renal
# [8] = system: A498 renal
# [9] = system: CCRF-CEM leukemia
# [10] = system: MOLT-4 leukemia
# [11] = system: SR leukemia
# [12] = system: RPMI-8226 leukemia
# [13] = system: OVCAR-8 ovarian
# [14] = system: OVCAR-5 ovarian
# [15] = system: OVCAR-4 ovarian
# [16] = system: SK-OV-3 ovarian
# [17] = system: IGROV1 ovarian
# [18] = system: OVCAR-3 ovarian
# [19] = system: HS 578T breast
# [20] = system: NCI/ADR-RES ovarian
Structure (SMILES),growth [1],growth [2],growth [3],growth [4],growth [5],growth [6],growth [7],growth [8],growth [9],growth [10],growth [11],growth [12],growth [13],growth [14],growth [15],growth [16],growth [17],growth [18],growth [19],growth [20]
COc1cc(NCCCCN=C(N)N)c2ncccc2c1,27.3%,65.2%,-14.5% (active),90.3%,70.9%,93.6%,98.2%,74.5%,90.7%,67.5%,116%,87.7%,60.8%,86.7%,-99.4% (active),88.3%,56.8%,8.54% (active),94%,104%
COc1cc2c(=O)n(CC3CCCCC3)c3c4cc[nH]c4ncc3c2cc1OC,64%,63.9%,25.7%,23.1%,49.8%,26.8%,37.7%,-5.29% (active),39.5%,49.5%,6.22% (active),34.5%,26.9%,52.3%,19.3%,47.7%,23.6%,38.7%,-4.62% (active),33.8%
CC1=C(C)C(=O)OC([C@](C)(O)[C@]2(O)CC[C@@]3(O)[C@@H]4C[C@H]5O[C@]56CC=CC(=O)[C@]6(C)[C@H]4CC[C@]23COC(=O)c2ccc(C)o2)C1 (stereo not given in full),-63% (active),-46.9% (active),-61% (active),-96.6% (active),-89.8% (active),-95.7% (active),-87.2% (active),-78.3% (active),0.17% (active),4.89% (active),2.88% (active),-17.3% (active),-13.8% (active),-69.8% (active),-32.9% (active),-51.7% (active),-54.4% (active),-96.2% (active),3.52% (active),14.5%
Cc1ccc2c(c1)n([O-])c1cc(Cl)ccc1[n+]2=O,92.5%,94.6%,100%,88.9%,130%,114%,111%,87.9%,34.9%,-9.08% (active),5.98% (active),104%,108%,102%,82.6%,122%,101%,92.6%,135%,104%
O=C1/C(=C/c2ccccc2)CN(CCC(=O)N2C/C(=C\c3ccccc3)C(=O)/C(=C/c3ccccc3)C2)C/C1=C\c1ccccc1,92.1%,63.6%,68.3%,47.7%,98.5%,62.1%,61.7%,60.8%,9.77% (active),29.5%,16.5%,-18.8% (active),16.9%,91%,67.8%,51.3%,70.6%,32.8%,58.1%,76.1%
CCN(C(=O)CN1CCN(c2cc3c(cc2F)c(=O)c(C(=O)O)cn3CC)CC1)c1nc(-c2ccccc2)cs1,-15.3% (active),21.2%,2.74% (active),12.4%,14.6%,8.13% (active),11.7%,-6.64% (active),14%,11.4%,-11% (active),-3.49% (active),7.67% (active),35.6%,3.24% (active),-2.59% (active),23.3%,16.8%,13.6%,5.3% (active)
NC(=S)N/N=C/c1ccc(OCc2ccccc2)cc1,54.2%,74.8%,70.6%,22.8%,60.2%,67%,68.2%,71.5%,39.1%,32.1%,62.8%,1.94% (active),78.2%,89.7%,44.8%,80%,52.8%,62.1%,81.2%,83.7%
CCN(CC)CCC(=O)c1ccc(OC)c2ccccc12,91.7%,94%,106%,62.3%,60.1%,105%,88.7%,124%,18.7%,29.1%,-6.8% (active),8.95% (active),89.6%,91.1%,98.4%,98.3%,91.6%,109%,95.9%,98.8%
CC[C@@H](C)OC(=O)c1nn(C(C)=O)c2ccccc12,107%,101%,102%,92.9%,105%,108%,97.8%,99.2%,103%,123%,110%,107%,92.7%,101%,103%,114%,110%,112%,106%,94.2%
COc1cc(OC)c(/C=C/C(=O)c2c(OC)cc(OC)cc2OC)c(OC)c1,6.13% (active),38.2%,22.6%,30.3%,46.8%,35.9%,7.16% (active),7.18% (active),6.27% (active),-2.79% (active),-11.9% (active),-6.66% (active),17.6%,29.1%,47.6%,24.7%,30.1%,6.92% (active),52.6%,12.3%
Cc1ccccc1CCO,86.3%,105%,107%,88.8%,82.4%,98.4%,100%,96.5%,116%,111%,88.7%,108%,100%,95.9%,106%,98%,95.4%,106%,100%,101%
NC1=CC(=O)C(=O)c2ccccc21,75.1%,76.2%,84.2%,71.3%,114%,85.2%,91.3%,101%,93%,74.1%,81.8%,79.3%,64.2%,93.3%,69.3%,92.6%,89.7%,84.1%,99.5%,58.7%
COc1cc(NC(N)=NCC(C)(C)COc2ccc(C(F)(F)F)cc2)cnc1C#N,77.3%,70.5%,66.8%,29.8%,62.5%,62.9%,62.8%,45.9%,56%,15.6%,49.8%,46%,81.8%,65%,65.8%,66.4%,43.9%,67.5%,31.6%,70.2%
O=C(C[C@@H](C(=O)NCc1cccc(C(F)(F)F)c1)N1C(=O)[C@@H](N2C(=O)OC[C@@H]2c2ccccc2)[C@H]1/C=C/c1ccccc1)NC1CCN(Cc2ccccc2)CC1,49.6%,82.3%,82.2%,64.3%,61%,96.2%,85.2%,49.8%,21%,-5.43% (active),-23.3% (active),-13.7% (active),83.7%,104%,66.1%,81.1%,75%,65.6%,73.3%,69.8%
CCCCNP1(NCCCC)=NP(NCCCC)(NCCCC)=NP(NCCCC)(NCCCC)=NP(NCCCC)(NCCCC)=N1,-23.1% (active),-17.2% (active),20.1%,37.6%,13.6%,33.9%,64.4%,4.56% (active),-16.8% (active),-38.5% (active),-51.8% (active),-41.7% (active),16.7%,16.7%,16.9%,7.65% (active),30.7%,-48.7% (active),-7.98% (active),97.2%
